# Reference: the supplement of paper PMC6555819
# Test system: LXRa:RXRa (NR concentration 270 nM, RXRa partner concentration 90 nM)
# Experiment: PBM binding z-score (relative to random genomic background probes); higher = stronger binding; sequences stand for … in GC…GCGATTGACAGCGTAGAATGAAGG
# Summary of the method: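 For binding z-scores, the reference was random background probes on custom Agilent 4×180K protein-binding microarrays. These arrays were incubated 1 h with ligand-free nuclear receptor dimers in PBS pH 7.4, 2% milk, 0.02% Triton X-100, 1 mM DTT, 0.2 mg/mL BSA and 0.4 mg/ml salmon testes DNA. Fluorescence was scanned after antibody detection of each partner (one per run) and regression-normalized.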
row,Sequence,PBM binding z-score
1,CGAACGAAGGCATGAGTTGATAGCAAATGCCGAT,-0.753
2,AGTCAAAGTTCAACTAGGTAACGTAAGATATGCT,6.16
3,CCTTCCGGGTCACGAGGTTATAGCACGACGAGCG,4.51
4,CCTACTGGGCCCAGGTCATTGATCAGTCAAAGCA,1.52
5,CTACCAAGGTGAACAAGGTAGTTGATTACTATTC,0.269
6,TCTATAAGTTGATTAGGGCAACCGAAACAGCGGA,0.285
7,CCTAGCAGGCCAATATGGGTCACTCAAGGCTTGA,2.76
8,GCTCGGAGGCCAAGGTCAGAGCTTTGTCCGTAGA,1.03
9,GCTATTAGATGAAAGGGCAACCGAATGATTCTCG,0.345
10,CCCACTGGGCCATCAGGTCATTGATATCAACGTT,1.11
11,ACAGACAGGTGATGAAGGAAACTCAGGCTATCAT,-0.0621
12,ACTAGTTGGTCAGCTGAGGTCACGCACAATTCGG,3.8
13,ATCTCTAGGTAACAAGTTCAGTTAAAGAGAGGAC,0.963
14,CGTCAAAGTTCAACTAAGGTAACGTAAAGCACGC,6.32
15,CCTAGCAGGCCAGGGCCACTCAAGCATTTCGCTT,-0.944
16,CCTACTGGGCCATCAGGTCTTTGATATCAACGTT,-0.321
17,AGTCAAAGTTCATCTAGGTAACGTCAGATATGCT,6.1
18,ACTAGCAGGCCAAGGGTCACTCATGATTAGTCCG,2.25
19,TCATATAGGTAAAGGTGAAAGTTGAACGATATGA,1.75
20,TGAATGAGTTTAAAGATCAGGGAACGTGGCGTCG,0.111

row,Sequence,PBM binding z-score
1,CGTCCACGGTCAATGCTAGGTCAGTGAAAGCATT,1.1
2,CAAACTCGGTCACCGGAAGGTCAAAGTCCGCATG,5.04
3,GCGACTGGGGCAAAGCGGGTTACCATAAGGTTGG,-0.0696
4,AGAATGAGGTTATACGTAGATCAGGAAAGAAAGT,1.99
5,ATATGTAGGTTAGCTGGGGCCATTCAGACTAGGC,1.15
6,TCTAGCAGGCCAGAGGGTCAATCAAGAGGTACGG,1.33
7,ACTTACGGGTCAACGAGGTGATAGCACGCGTATA,4.17
8,CCTACTGGGCCACGAAAGGTCATTGTTTCAGTGA,5.19
9,ATACCAAGGTGATCGTCAGGTCGTTGATACTAAC,0.928
10,CCGCCTAGGTCAGGGCCAGTATAGGAGGAACGTT,1.11
11,ATCTCTAGGTAACGTTCAGTGAAAGATCGATAGA,0.51
12,CATACAGGGTCAGGTAGGCCAGAGTAGGGACGGC,2.92
13,CATACAGGGTCAGCTAGGCCAGAGTAGGGACGGC,2.84
14,ATAACGAGGGCAATGAGTTGATAGCACGGGTGGC,0.688
15,CTTACAGGGTCAGCTAGGCCAGAGTAGGGACGGC,2.83
16,TCTTGTAGATCAACAGGAGGTTACGAAAGATCGA,1.28
17,CCGCCTGGGGCAGAAAGGTTACCATACCATCCGG,0.416
18,ATGGAAAGGTCGACGAGGTGAGTATACACCGTTT,3.03
19,TCTTGTAGATCAATAGAGGTTACGAAAGTGCGCT,3.47
20,TCTATTAGTTGAAGGGCAACTGACGAGTCCGTTT,0.726
